Each compound was assayed against Nicotinamide N-methyltransferase (Homo sapiens) (UniProt P40261) (assay: Confirmatory Screen for Target Class Profiling of Small Molecule Inhibitors of Methyltransferases (AID 1745852)). Conditions: MTase-Glo luminescence, SAH detection, recombinant enzyme; measured here: NNMT max response; stronger effect = lower value.
Sequence of Nicotinamide N-methyltransferase (Homo sapiens) (P40261 whole entry, looked up): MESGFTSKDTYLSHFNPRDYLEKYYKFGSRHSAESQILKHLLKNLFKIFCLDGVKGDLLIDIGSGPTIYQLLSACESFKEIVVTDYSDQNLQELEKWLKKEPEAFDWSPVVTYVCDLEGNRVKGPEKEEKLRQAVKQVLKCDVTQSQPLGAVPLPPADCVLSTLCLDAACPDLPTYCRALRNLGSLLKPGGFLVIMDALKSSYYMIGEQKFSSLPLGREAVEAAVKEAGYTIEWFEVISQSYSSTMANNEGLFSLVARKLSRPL
COc1cc(/C=C/C(=O)O[C@H]2[C@@H]3C=CO[C@@H](O[C@@H]4O[C@H](CO)[C@@H](O)[C@H](O)[C@H]4O)[C@@H]3[C@@]3(CO)O[C@@H]23)ccc1O was tested, and the activity was 1.36%. CC(C)(O)C1CC=C(C(=O)OC[C@H]2O[C@@H](Oc3cc(C(=O)O)cc(O)c3O)[C@H](O)[C@@H](O)[C@@H]2O)CC1 (stereo partly specified) was tested, and the activity was -6.11%. C=C(C(=O)O)[C@H]1C[C@]2(C)C(=O)CC[C@]23O[C@H]1C[C@@H]3C showed an activity of -2.06%. For COc1c(O)cc2c(c1O)C(=O)O[C@H](C)[C@H]2O, the activity was 0.175%. Compound C=C[C@H]1[C@H](O[C@@H]2O[C@H](CO)[C@@H](O)[C@H](OC(=O)/C=C/c3ccc(O)c(OC)c3)[C@H]2O)OC=C2C(=O)OCC[C@]21O has an activity of -4.35%. COc1cc(/C=C/C(=O)OCC2OC(OC3(CO)OC(CO)C(O)C3O)C(O)C(O)C2O)ccc1O (stereo unspecified) showed an activity of -1.16%. In the case of CC1(C)CC[C@]2(C(=O)O[C@@H]3O[C@H](CO)[C@@H](O)[C@H](O)[C@H]3O)CC[C@]3(C)C(=CCC4[C@@]5(C)C[C@@H](O)[C@H](O)[C@@](C)(CO)C5[C@H](O)C[C@]43C)C2[C@@H]1O (stereo partly specified), the activity is reported as 4%. Work on OC[C@H]1O[C@@H](OCCc2ccccc2)[C@H](O[C@@H]2OC[C@@H](O)[C@H](O)[C@H]2O)[C@@H](O)[C@@H]1O yielded an activity of 3.88%. Compound CC1=CCC(O)C2(C)CCC3C(C)C(=O)OC3C12 (stereo unspecified) has an activity of 2.91%. Work on O=c1[nH]ccc2nc(-c3ccc(CN4CCC(c5nc(-c6ccccn6)n[nH]5)CC4)cc3)c(-c3ccccc3)cc12 yielded an activity of -47.8%. Compound O=C(NCC(=O)N1CCCC1)Nc1ccc2ccccc2c1 has an activity of -23%. O=C(/C=C/c1ccc(O)cc1)OC[C@@]1(O)C=C[C@@H]2C(C(=O)O)=CO[C@@H](O[C@@H]3O[C@H](CO)[C@@H](O)[C@H](O)[C@H]3O)[C@@H]21 was tested, and the activity was -1.35%. With C=C1C(=O)O[C@@H]2CC(C)=C([C@@H](C)CCCOC(C)=O)[C@@H](O)[C@H]12 the activity was -0.922%. In the case of CC(C)c1cc2c(c(O)c1O)[C@@]13CCCC(C)(C)C1[C@@H](O)[C@@H]2OC3=O (stereo partly specified), the activity is reported as -4.78%. For CC1CC(=O)C2=C(O1)OC1(C)CCC3C(C)(C)C4OC4C(=O)C3(C)C1C2 (stereo unspecified), the activity was -84.6%. Compound CC(=O)NC(Cc1c[nH]c2ccccc(=O)c12)C(=O)O (stereo unspecified) has an activity of 3.04%. Work on O=C(O)Cn1nnc(-c2ccc(CN(CCCCOc3ccc(CN4CCCC4)cc3)CCc3ccccc3)cc2)n1 yielded an activity of -1.13%. Compound O=C(O)CC1CCC(c2ccc(-c3ccc(Nc4ccc(C(F)(F)F)nc4)cn3)cc2)CC1 (stereo unspecified) has an activity of -13.8%. C[C@]1(C2CCCC2)Cc2cc(OCC(=O)O)c(Cl)c(Cl)c2C1=O gave an activity of -48.2%. Compound CC1=CC(=O)C(=C(C)C)CC2C(C)(O)CCC12O (stereo unspecified) has an activity of 2.29%. C=CC(C)(O)CC/C=C(\C)COC1O[C@H](CO)[C@@H](O)[C@H](O)[C@H]1O (stereo partly specified) gave an activity of -3.25%. Work on O=C(COCC(=O)N1CCN(C(c2ccccc2)c2ccccc2)CC1)Nc1ccc(Cl)cc1C(=O)O yielded an activity of -44.4%. C=C[C@H]1[C@H](O[C@@H]2O[C@H](CO)[C@@H](O)[C@H](O)[C@H]2O)OC=C(C(=O)OC)[C@H]1CCO gave an activity of -12.2%. CC(=O)c1c(C)cccc1O[C@@H]1O[C@H](CO)[C@@H](O)[C@H](O)[C@H]1O gave an activity of -4.15%. COC(=O)[C@H](Cc1cccc(C(=N)N)c1)[C@@H](C)NC(=O)c1ccc(-c2cc[n+]([O-])cc2)cc1 showed an activity of 1.87%. Work on CC(=O)OC1CC(=O)C2(C)C3CC4=C(OC(C)CC4=O)OC3(C)CCC2C1(C)C (stereo unspecified) yielded an activity of -81.2%. With Nc1ncnc2c1ncn2[C@H]1O[C@@H](C(=O)N2CCN(CC(=O)Nc3cccc4c3CNC4=O)CC2)[C@H](O)[C@@H]1O the activity was -14.5%. For C=C(C(=O)O)[C@@H]1CC[C@H](C)[C@@H]2CC(=O)C(C)=C2C1, the activity was -2.63%. In the case of O=C(/C=C/c1ccccc1)OC[C@H]1O[C@@H](OC(=O)c2cc(O)c(O)c(O)c2)[C@H](O)[C@@H](O)[C@@H]1O, the activity is reported as -4.41%. CC1(C)C2CCC1(C)C(OC(=O)C(O)(CC(=O)O)CC(=O)O)C2 (stereo unspecified) gave an activity of 1.63%. With CC(C)=C1CC2C(CCC2(C)O)C(C)(O)CC1=O (stereo unspecified) the activity was 3.19%. O=C(O)c1cccc(CN2C(=O)/C(=C(\c3ccccc3)c3ccc(Cl)cc3)c3ccccc32)c1 was tested, and the activity was -41.9%. Compound COc1cc(C2Oc3c(OC)cc(/C=C/C(=O)OC4CC(O)(C(=O)O)CC(O)C4O)cc3C2CO)ccc1O (stereo unspecified) has an activity of -1.14%.

What follows are compounds tested against Phenylethanolamine N-methyltransferase (Homo sapiens) (UniProt P11086) in the same assay as above. Conditions: MTase-Glo luminescence, SAH detection, recombinant enzyme; measured here: PNMT max response; stronger effect = lower value.
Sequence of Phenylethanolamine N-methyltransferase (Homo sapiens) (P11086 whole entry, looked up): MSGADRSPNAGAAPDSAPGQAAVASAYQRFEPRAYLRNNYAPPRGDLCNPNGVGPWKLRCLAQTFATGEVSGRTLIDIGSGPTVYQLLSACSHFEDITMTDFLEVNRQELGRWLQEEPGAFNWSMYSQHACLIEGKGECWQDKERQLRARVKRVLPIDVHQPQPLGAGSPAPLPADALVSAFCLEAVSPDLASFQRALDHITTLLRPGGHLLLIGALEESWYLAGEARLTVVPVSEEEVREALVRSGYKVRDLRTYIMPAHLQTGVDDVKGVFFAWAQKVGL
For COc1cc(/C=C/C(=O)O[C@H]2[C@@H]3C=CO[C@@H](O[C@@H]4O[C@H](CO)[C@@H](O)[C@H](O)[C@H]4O)[C@@H]3[C@@]3(CO)O[C@@H]23)ccc1O, the activity was -3.15%. CC(C)(O)C1CC=C(C(=O)OC[C@H]2O[C@@H](Oc3cc(C(=O)O)cc(O)c3O)[C@H](O)[C@@H](O)[C@@H]2O)CC1 (stereo partly specified) was tested, and the activity was -6.07%. With C=C(C(=O)O)[C@H]1C[C@]2(C)C(=O)CC[C@]23O[C@H]1C[C@@H]3C the activity was -0.38%. In the case of COc1c(O)cc2c(c1O)C(=O)O[C@H](C)[C@H]2O, the activity is reported as 0.108%. C=C[C@H]1[C@H](O[C@@H]2O[C@H](CO)[C@@H](O)[C@H](OC(=O)/C=C/c3ccc(O)c(OC)c3)[C@H]2O)OC=C2C(=O)OCC[C@]21O showed an activity of -4.62%. Compound COc1cc(/C=C/C(=O)OCC2OC(OC3(CO)OC(CO)C(O)C3O)C(O)C(O)C2O)ccc1O (stereo unspecified) has an activity of 3.04%. Work on CC1(C)CC[C@]2(C(=O)O[C@@H]3O[C@H](CO)[C@@H](O)[C@H](O)[C@H]3O)CC[C@]3(C)C(=CCC4[C@@]5(C)C[C@@H](O)[C@H](O)[C@@](C)(CO)C5[C@H](O)C[C@]43C)C2[C@@H]1O (stereo partly specified) yielded an activity of 3.8%. OC[C@H]1O[C@@H](OCCc2ccccc2)[C@H](O[C@@H]2OC[C@@H](O)[C@H](O)[C@H]2O)[C@@H](O)[C@@H]1O showed an activity of -1.31%. In the case of CC1=CCC(O)C2(C)CCC3C(C)C(=O)OC3C12 (stereo unspecified), the activity is reported as -2.6%. O=c1[nH]ccc2nc(-c3ccc(CN4CCC(c5nc(-c6ccccn6)n[nH]5)CC4)cc3)c(-c3ccccc3)cc12 gave an activity of -18%. For O=C(NCC(=O)N1CCCC1)Nc1ccc2ccccc2c1, the activity was -8.32%. With O=C(/C=C/c1ccc(O)cc1)OC[C@@]1(O)C=C[C@@H]2C(C(=O)O)=CO[C@@H](O[C@@H]3O[C@H](CO)[C@@H](O)[C@H](O)[C@H]3O)[C@@H]21 the activity was 0.204%. With C=C1C(=O)O[C@@H]2CC(C)=C([C@@H](C)CCCOC(C)=O)[C@@H](O)[C@H]12 the activity was -2.38%. For CC(C)c1cc2c(c(O)c1O)[C@@]13CCCC(C)(C)C1[C@@H](O)[C@@H]2OC3=O (stereo partly specified), the activity was -0.254%. Compound CC1CC(=O)C2=C(O1)OC1(C)CCC3C(C)(C)C4OC4C(=O)C3(C)C1C2 (stereo unspecified) has an activity of -2.49%. CC(=O)NC(Cc1c[nH]c2ccccc(=O)c12)C(=O)O (stereo unspecified) gave an activity of -0.114%. Compound O=C(O)Cn1nnc(-c2ccc(CN(CCCCOc3ccc(CN4CCCC4)cc3)CCc3ccccc3)cc2)n1 has an activity of 0.559%. Work on O=C(O)CC1CCC(c2ccc(-c3ccc(Nc4ccc(C(F)(F)F)nc4)cn3)cc2)CC1 (stereo unspecified) yielded an activity of -3.22%. Work on C[C@]1(C2CCCC2)Cc2cc(OCC(=O)O)c(Cl)c(Cl)c2C1=O yielded an activity of -6.93%. With CC1=CC(=O)C(=C(C)C)CC2C(C)(O)CCC12O (stereo unspecified) the activity was 1.07%. Work on C=CC(C)(O)CC/C=C(\C)COC1O[C@H](CO)[C@@H](O)[C@H](O)[C@H]1O (stereo partly specified) yielded an activity of -3.19%. Compound O=C(COCC(=O)N1CCN(C(c2ccccc2)c2ccccc2)CC1)Nc1ccc(Cl)cc1C(=O)O has an activity of -8.81%. C=C[C@H]1[C@H](O[C@@H]2O[C@H](CO)[C@@H](O)[C@H](O)[C@H]2O)OC=C(C(=O)OC)[C@H]1CCO showed an activity of -3.1%. In the case of CC(=O)c1c(C)cccc1O[C@@H]1O[C@H](CO)[C@@H](O)[C@H](O)[C@H]1O, the activity is reported as -3.91%. COC(=O)[C@H](Cc1cccc(C(=N)N)c1)[C@@H](C)NC(=O)c1ccc(-c2cc[n+]([O-])cc2)cc1 showed an activity of -2.03%. In the case of CC(=O)OC1CC(=O)C2(C)C3CC4=C(OC(C)CC4=O)OC3(C)CCC2C1(C)C (stereo unspecified), the activity is reported as 0.0652%. With Nc1ncnc2c1ncn2[C@H]1O[C@@H](C(=O)N2CCN(CC(=O)Nc3cccc4c3CNC4=O)CC2)[C@H](O)[C@@H]1O the activity was -35.1%. For C=C(C(=O)O)[C@@H]1CC[C@H](C)[C@@H]2CC(=O)C(C)=C2C1, the activity was -9%. O=C(/C=C/c1ccccc1)OC[C@H]1O[C@@H](OC(=O)c2cc(O)c(O)c(O)c2)[C@H](O)[C@@H](O)[C@@H]1O showed an activity of -0.813%. Work on CC1(C)C2CCC1(C)C(OC(=O)C(O)(CC(=O)O)CC(=O)O)C2 (stereo unspecified) yielded an activity of 2.73%. CC(C)=C1CC2C(CCC2(C)O)C(C)(O)CC1=O (stereo unspecified) gave an activity of 3.52%. In the case of O=C(O)c1cccc(CN2C(=O)/C(=C(\c3ccccc3)c3ccc(Cl)cc3)c3ccccc32)c1, the activity is reported as -8.16%. Compound COc1cc(C2Oc3c(OC)cc(/C=C/C(=O)OC4CC(O)(C(=O)O)CC(O)C4O)cc3C2CO)ccc1O (stereo unspecified) has an activity of -2.58%.
